# Experimental data reported in PubChem BioAssay (Tox21).
# Values joined by “and” are separate entries in the source; they are usually repeats but may differ in a detail not shown here. Equal values may be shown once. Results filed as inconclusive are left out. Some compounds were tested as several samples or in several runs, with calls that do not always agree. Active and inactive are the calls of the source. Calls follow the shape of the dose curve; as a rule, active = well fitted cell-killing curve with a large enough effect in the repeat runs; inconclusive = weak or mixed curves, or effect the other way; inactive = no such curve, though single readings can be large or run the other way.
# Experiment: qHTS assay for identifying genotoxic compounds that show differential cytotoxicity against isogenic chicken DT40 cell lines with known DNA damage response pathways - wild type cell line (AID 743012); also: nearly all actives have a fitted effect of over 60% in size
# Details: DT40 wild type chicken cells viability, CellTiter-Glo, 40 h; series mostly up to 68.4 µM
# Procedure, shortened: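 Viability of DNA repair-proficient chicken DT40 cells was assessed by CellTiter-Glo luminescence following 40 h compound exposure at 37 C/5% CO2.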
# Potency is read from the fitted curve at half-maximal effect.
row,Structure (SMILES),Potency
1,CCCCCCCCCCCCN(CCO)CCO,0.86 µM (active)
2,CCCCNc1c(C(=O)OCC)c(C)nc2c1cnn2CC,21.1 µM (active)
3,CCCCCCCCCCCCCCCC,inactive
4,Oc1ccc(-c2ccccc2)c(Cl)c1,inactive
5,S=C(SSSSSSC(=S)N1CCCCC1)N1CCCCC1,0.674 µM (active)
6,COc1cccc(CCc2ccccc2OCC(CN(C)C)OC(=O)CCC(=O)O)c1 (stereo unspecified),8.41 µM (active)
7,Cc1cc2c(C(C)C)c(O)c(O)c(C=O)c2c(O)c1-c1c(C)cc2c(C(C)C)c(O)c(O)c(C=O)c2c1O,10.6 µM (active)
8,ClC/C=C\CCl,inactive
9,O=S(=O)(O)CCCN1CCOCC1,inactive
10,CC(=O)Nc1ccc(O)cc1,inactive
11,CO[C@H]1C=CO[C@@]2(C)Oc3c(C)c(O)c4c(O)c(cc(O)c4c3C2=O)NC(=O)/C(C)=C\C=C/[C@H](C)[C@H](O)[C@@H](C)[C@@H](O)[C@@H](C)[C@H](OC(C)=O)[C@@H]1C,inactive and 13.8 µM (active)
12,CNC(=S)NN,7.7 µM (active)
13,CNC(=O)c1cc(Oc2ccc(NC(=O)Nc3ccc(Cl)c(C(F)(F)F)c3)cc2)ccn1,4.73 µM (active)
14,Cc1cccc(Br)c1,inactive
15,CC1=C(/C=C/C(C)=C/C=C/C(C)=C/C(=O)Nc2ccc(O)cc2)C(C)(C)CCC1,9.44 µM (active) and 22.2 µM (active)
16,CC(C)=C1CC[C@@H](C)CC1=O,inactive
17,O=C1c2c(O)ccc([N+](=O)[O-])c2C(=O)c2c([N+](=O)[O-])ccc(O)c21,13.6 µM (active)
18,COc1cc(C(C)C)c2c(c1)S(=O)(=O)N(COc1cc(=O)n3cccc(OCCN4CCCCC4)c3n1)C2=O,13 µM (active)

row,Structure (SMILES),Potency
1,CCCCOC(=O)C(C)CC (stereo unspecified),12.2 µM (active)
2,CC(C)c1cccc(C(C)C)c1N1C(=O)c2ccc(O)cc2C1=O,8.63 µM (active)
3,CCCN(CCc1cccs1)[C@H]1CCc2c(O)cccc2C1,18.8 µM (active)
4,CCCSS/C(CCO)=C(\C)N(C=O)Cc1cnc(C)nc1N,5.31 µM (active)
5,S=P(N1CC1)(N1CC1)N1CC1,21.1 µM (active)
6,Clc1ccc(C(c2ccccc2Cl)C(Cl)Cl)cc1 (stereo unspecified),23.7 µM (active)
7,CCC(C)(C)c1cc(O)c(C(C)(C)CC)cc1O,17.2 µM (active)
8,CCCCCCCCCCCCCCNCCO,11.9 µM (active)
9,CCCCCCCCCC(=O)N(C)C,inactive
10,CCc1cccc(C)c1,inactive
11,C[C@@H]1CC[C@H]2C(C)(C)[C@H]3C[C@@]12CC[C@@]3(C)O,inactive
12,Cc1cn[nH]c1,inactive
13,CC=O,0.0717 µM (active)
14,Cn1cnc2ncnc(N)c21,inactive
15,Clc1ccc(C(Cn2ccnc2)OCc2c(Cl)cccc2Cl)c(Cl)c1 (stereo unspecified),11.4 µM (active)
16,Clc1ccccc1CN1CCc2sccc2C1,23.7 µM (active)
17,CSc1ccc2c(c1)N(CCC1CCCCN1C)c1ccccc1S2 (stereo unspecified),5.96 µM (active) and 21.6 µM (active)
18,CCN=C1C=CC(=C(c2ccc(N(CC)CC)cc2)c2ccc(N(CC)CC)cc2)c2ccccc21,0.0192 µM (active)
